According to PubChem BioAssay:

Assay: probe aXIP binding to arrayed compounds – biochemical, NeuroSMM set, 635/667 nm fluorescence, primary screen (AID 1119);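 note: probe is the protein aXip251-270 applied at 1 µg/mL to compound-printed slides; binding of probe to printed compounds measured as 667 nm fluorescence plus signal to noise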
Conditions: small-molecule microarray, higher = more signal, called active from +8 up or from −8 down

Composite Z-score, inactive:
Cc1ccccc1C(O)C1C=CC2C(=O)N(C)C(=O)C2N1N(c1ccccc1)c1ccccc1 (centres undefined) 0.111
COc1ccc([Si](C)(C)[C@@H]2[C@@H](CC(=O)N(CCO)Cc3ccccc3)O[C@]3(C(=O)N(Cc4cccc(N5C(=O)c6cccc7cccc5c67)c4)c4ccccc43)[C@H]2C)cc1 0.363
C=C[C@@H](COC(C)=O)N(C(=O)OC(C)(C)C)S(=O)(=O)c1ccc(Br)cc1 0.388
C=C(COC)/C(=C/C[C@H](OC(C)=O)c1ccc(OCCO)cc1)c1cc(C(=O)OC)ccc1OC 0.835
Cc1ccc(S[C@]2(C(=O)NCC(F)(F)F)CC(=O)N(Cc3ccccc3C(F)(F)F)[C@@H]2c2ccc(CO)cc2I)cc1 -0.0127
COC(=O)[C@@]1(Cc2ccc(F)cc2)[C@H]2c3cc(C(=O)N4CCCC4)n(CCc4ccc(O)c(O)c4)c3C[C@H]2CN1C(=O)c1ccccc1 0.41
COCCOC(=O)N1C(=O)[C@@]2(c3cc(C#CCC(C(=O)OC)C(=O)OC)ccc31)[C@H](C(=O)N1CCc3cc(OC)c(OC)cc3C1)[C@H]1C(=O)O[C@H](c3ccccc3)[C@H](c3ccccc3)N1[C@@H]2c1ccc(OCCO)cc1 0.654
COc1ccc(CCN2C(=O)[C@@]3(Cc4ccccc42)c2ccccc2C(=O)N(Cc2ccccc2OC)[C@H]3c2ccc(CO)cc2)cc1 -0.0127
CN(C)CCCNC(=O)[C@@]1(c2ccc([N+](=O)[O-])cc2)CC(=O)N(CC23CC4CC(CC(C4)C2)C3)[C@@H]1c1ccc(CO)cc1I -0.729
